High-throughput results as filed in PubChem BioAssay.
HPGD inh – blocks human HPGD enzyme activity; P15428; purified HPGD, NADH fluorescence kinetic, PGE2 substrate; Potency, µM, for inactives: top-dose activity change, negative = inhibition, actives largely listed as inhibitors; actives 4.3% (n = 150,000); AID 894; note: potency is the fitted concentration of half-maximal effect
Target sequence (P15428 whole entry, looked up): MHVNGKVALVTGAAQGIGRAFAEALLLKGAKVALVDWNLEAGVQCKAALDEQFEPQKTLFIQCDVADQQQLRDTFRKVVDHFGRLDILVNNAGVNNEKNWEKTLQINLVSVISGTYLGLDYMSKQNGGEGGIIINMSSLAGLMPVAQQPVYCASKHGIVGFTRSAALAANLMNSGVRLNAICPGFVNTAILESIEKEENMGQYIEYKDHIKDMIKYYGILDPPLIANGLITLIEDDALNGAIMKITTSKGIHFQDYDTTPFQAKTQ
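NADH formation kinetics: reaction with 30 uM PGE2 and 1 mM NAD+ (final), 20 nM enzyme, Tris-HCl pH 8 with Tween 20, after 15 min compound preincubation at room temperature. Fluorescence change, last versus first of five reads.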
ALDH1A1 block – ALDH1A1 (human) enzyme inhibition. P00352. Purified ALDH1A1, NADH fluorescence, propionaldehyde substrate. Potency, µM (titrated, usually from 75.3 µM), for inactives: at the top dose activity, negative = inhibition, usual class: inhibitors. actives 7.3% (n = 220,000). AID 1030;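 note: potency is the fitted concentration of half-maximal effect; plate controls were no enzyme wells and a reference inhibitor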
PNC inhibitor – perinucleolar compartment assembly inhibition; PC3M PTB-GFP, PNC prevalence imaging, 16 h; stronger effect = lower value; activity change (PNC), negative = inhibition, % at 10 µM; actives 3.1% (n = 140,000); AID 2417;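 active = readout at or below -70, meaning at least 70% loss of cells showing the perinucleolar compartment, a nuclear body marking cancer cells; inconclusive = readout between -30 and a set limit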;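 note: plate controls were DMSO wells for no effect and camptothecin positive control wells for full effect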
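Read-out is percentage of cells bearing a perinucleolar compartment, from automated 20x imaging of fixed, Hoechst-stained PC3M PTB-GFP cells. Cells were seeded 4 h, then exposed 16 h to compound (23 nl of library stock) in duplicate plates.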
12-hLO inh – blocks human 12-lipoxygenase activity; actives 0.12% (n = 150,000); AID 1452; purified 12-hLO, xylenol orange hydroperoxide absorbance; Potency, µM (series often up to 57.1 µM), for the others: at the top dose activity change, negative = inhibition, most hits filed as inhibitors; active = well fitted inhibition curve with a large enough effect; inconclusive = small, poorly fitted or top-dose-only effect; note: potency is the fitted concentration of half-maximal effect; nearly all actives have a fitted effect of over 55% in size
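Purified human 12hLO (150 nM final) was preincubated with compounds for 15 min at room temperature in 25 mM Hepes pH 7.0, 0.01% Triton X-100, then reacted with 40 uM arachidonic acid for 30 min. Hydroperoxide was detected with ferrous iron/xylenol orange.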
LMNA splice mod – LMNA splicing modulation; HeLa LMNA splicing GFP/RFP minigene ratio, 48 h; Potency, µM (highest dose often 46.1 µM), for inactives: top-dose ratio change, negative = inhibition, usual class: inhibitors; actives 0.01% (n = 200,000); AID 1487; active = well fitted inhibition curve with a large enough effect in the signal ratio, with a control signal flat, not every such curve was filed as active; inconclusive = small, poorly fitted or top-dose-only effect, or effect the other way, or a change in a side signal; the % refers to the signal ratio; note: potency is the fitted concentration of half-maximal effect
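S3 HeLa stable clones carrying a lamin A-EGFP splicing minigene plus DsRed2 were seeded at 600 cells/well in Opti-MEM with 2% FBS, pin-dosed and incubated 48 h at 37°C. Acumen cytometry (488 nm) gave the GFP/RFP total-intensity ratio.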
Starred values were filed as active, the others as inactive; ? = inconclusive; . = not tested or not shown; [ ] = another dose, or the depositor's remark. An excerpt weighted towards active compounds, which were near 10% of everything screened. Unless noted, calls come from the whole dose curve; as a rule, active = well fitted inhibition curve with a large enough effect (not every such curve was filed as active); inconclusive = small, poorly fitted or top-dose-only effect, or another doubt; inactive = no such curve, though single readings can be large or run the other way. Unless noted, % is set by controls: 0 for no effect and ±100 for the full control effect.

SMILES | HPGD inh | ALDH1A1 block | PNC inhibitor | 12-hLO inh | LMNA splice mod
O=C(CCC1N=C2c3ccccc3N=C(SCc3ccc(F)cc3)N2C1=O)NCc1ccc(F)cc1 (configuration not stated) | . | . | . | . | -16%[46 µM]
COc1ccc(S(=O)(=O)Nc2ccccc2C(=O)O)cc1 | ? | ? | . | -4% | .
COc1ccccc1C(=O)NC(=Nc1nc2ccccc2o1)NC(=O)c1ccccc1OC | -24% | -5% | -82* | 3% | -6%
Cc1cccc(NC2=C(NCCO)C(=O)c3ccccc3C2=O)c1 | -6% | 25µM* | -28 | -12% | -10%
CC(=O)C(Cc1cccc(F)c1)(Cc1cccc(F)c1)C(C)=O | . | -1% | . | . | -22%[46 µM]
C/C(=C\c1ccccc1)C(=O)NCc1ccco1 | . | 8% | . | . | -6%[46 µM]
C=CCNC(=S)Nc1ccc(Cl)cc1F | . | 5% | . | . | ?
CCN(c1cccc(C(F)(F)F)c1)S(=O)(=O)c1ccc2c(c1)CCN2C(C)=O | -1% | 9% | -98* | 1% | ?
CCN(CC(=O)Nc1ccc2c(c1)OC(F)(F)O2)Cc1nc2ccccc2c(=O)[nH]1 | -3% | ? | ? | -2% | -6%
c1cncc(-c2nn3c(Cn4cnc5ccccc54)nnc3s2)c1 | 3.2µM* | 1µM* | -28 | 3% | -8%
O=C(CSc1nnnn1C1CCCCC1)Nc1ccc(F)cc1 | . | ? | . | . | 11%[46 µM]
CCCn1c(=O)c(C)cn2nc(N)nc12 | ? | ? | . | 0% | .
CCOc1ccc(OCc2cccc(C(=O)N3CCCCCC3)c2)cc1 | . | 35µM* | . | . | .
CC(C)CC(=O)Nc1ccc(Cl)c(-c2nc3ccccc3[nH]2)c1 | . | . | . | . | -4%[46 µM]
COc1ccc(NC(=O)CN2C(=O)COc3ccc(S(=O)(=O)NC4CCCC4)cc32)cc1OC | . | . | . | . | 2%[46 µM]
COc1ccc(OC)c(NC(=O)C23CCC(C)(C(=O)C2)C3(C)C)c1 (configuration not stated) | -8% | -12% | -86* | -3% | -1%
COc1ccccc1-n1c(=S)sc2c(=O)n(Cc3ccco3)c(SC)nc21 | -28% | 20µM* | ? | -10% | 10%
C/C(N)=C(/C#N)C(=O)COC(=O)c1cccc2ccccc12 | ? | ? | 31 | -5% | 9%
CC(OC(=O)c1ccc([N+](=O)[O-])s1)C(=O)Nc1ncc(Cl)cc1Cl (configuration not stated) | -6% | 6.3µM* | 66 | -1% | -7%
Cc1cc2c(ncn2Cc2ccccc2)c([N+](=O)[O-])c1C | 20µM* | ? | -27 | -3% | -20%
CCN(CC)C(=O)c1cc(-c2ccccc2OC)on1 | ? | 14µM* | -3 | 1% | 6%
O=C(O)CCCN=C1NC2(CCCC2)Cc2ccccc21 | 3% | 5% | -21 | -2% | -1%
CCN(CC)C(=O)c1n[nH]c(=O)c2ccccc12 | -3% | 1% | -25 | -7% | -6%
Cc1ccc2nc3ccc(N4CCN(C)CC4)nn3c(=O)c2c1 | -23% | ? | -18 | 1% | 2%
COCCN(C(=O)Cc1cccs1)C(C(=O)NC1CCCC1)c1cc(OC)c(OC)c(OC)c1 (configuration not stated) | . | 2% | . | . | 12%[46 µM]
SMILES | HPGD inh | ALDH1A1 block | PNC inhibitor | 12-hLO inh | LMNA splice mod
CCCOC(=O)Nc1cccc(C(C)=O)c1 | 10µM* | -1% | -100* | 1% | 3%
Cc1cc(C)n2nc(C(=O)N3CCCC(CNS(=O)(=O)c4cccs4)C3)cc2n1 (configuration not stated) | . | ? | . | . | -3%[46 µM]
O=S(=O)(CCc1ccccc1)c1nnnn1-c1ccc(F)cc1Br | -3% | -34% | . | . | .
CN1CCCN([C@@H](c2ccccc2)c2ccc(Cl)cc2)CC1 | 2% | 11%[20.9 µM] | . | 6%[25.6 µM] | ?
O=C(CSc1nc2c([nH]c3ccccc32)c(=O)n1-c1cccc(Cl)c1)NCC1CCCO1 (configuration not stated) | . | . | . | . | -1%[46 µM]
CCOC(=O)CCN1C(=O)[C@H]2[C@H]3[C@H](O)[C@H](O)C/C(=N/OCc4ccccc4)[C@@H]3CC[C@@H]2C1=O | . | -9%[13.5 µM] | . | . | .
CC(NC(=O)C1CCC1)c1ccc2c(c1)OCO2 (configuration not stated) | 20µM* | 9% | 28 | -3% | 4%
Cn1c(Cn2nnc3ccccc32)nnc1SCC(=O)N1c2ccccc2CCc2ccccc21 | -1% | 8.9µM* | 3 | -4% | ?
CCOc1ccc(Cc2n[nH]c(=S)n2N)cc1 | ? | ? | -9 | -2% | -2%
COc1cc2c(=O)n(Cc3ccco3)c(=O)n(CC(=O)c3ccc(Br)cc3)c2cc1OC | -3% | 0.4µM* | 18 | 0% | -2%
O=C(Nc1ccccc1)c1ccc(NCc2ccco2)c(S(=O)(=O)N2CCOCC2)c1 | -13% | ? | -88* | 4% | 3%
